# Screening data from PubChem BioAssay.
# An excerpt weighted towards active compounds, which were near 4.4% of everything screened.
# p53ts 32C kill: qHTS Screen for Compounds that Selectively Target Cancer Cells with p53 Mutations: Cytotoxicity of p53ts Cells at the Permissive Temperature | H1299-p53A138V at 32C, ATP luminescence viability, 24 h | Potency, µM (doses to about 46.1 µM), without a hit: top-dose activity change, negative = cytotoxicity, most hits filed as cytotoxic | 0.93% of 130,000 active | AID 924, 2007;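 further: 0% = DMSO and -100% = full killing by reference compound; nearly all actives have a fitted effect of over 55% in size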
#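 ATP-content luminescence (ATPlite) read-out after 24 h compound exposure at 32C in H1299-p53A138V cells (600/well). Tested up to 46 uM. Normalized to DMSO (0%) and 100 uM tamoxifen (100% killing); Hill-fit AC50.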
# HPGD inh: qHTS Assay for Inhibitors of HPGD (15-Hydroxyprostaglandin Dehydrogenase); 15-hydroxyprostaglandin dehydrogenase [NAD(+)] (Homo sapiens), P15428; purified HPGD, NADH fluorescence kinetic, PGE2 substrate; 4.3% of 150,000 active; AID 894, 2007; Potency, µM, for inactives: top-dose activity change, negative = inhibition, usual class: inhibitors; active means well fitted inhibition curve with a large enough effect, not every such curve was filed as active; inconclusive means small, poorly fitted or top-dose-only effect, or another doubt; inactive means no such curve, though single readings can be large or run the other way
# Target sequence (P15428 whole entry, looked up): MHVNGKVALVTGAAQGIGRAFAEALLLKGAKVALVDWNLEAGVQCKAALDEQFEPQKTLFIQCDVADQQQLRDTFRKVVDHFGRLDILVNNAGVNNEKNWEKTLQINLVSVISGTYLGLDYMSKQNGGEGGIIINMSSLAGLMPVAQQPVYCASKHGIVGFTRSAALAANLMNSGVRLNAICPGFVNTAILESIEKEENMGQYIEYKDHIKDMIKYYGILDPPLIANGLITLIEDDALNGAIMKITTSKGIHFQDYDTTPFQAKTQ
#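 20 nM HPGD preincubated 15 min at room temperature with compound in 50 mM Tris-HCl pH 8, 0.01% Tween 20. Started with 1 mM NAD+ and 30 uM prostaglandin E2; NADH fluorescence (360/450 nm) read 5 times over 30-s intervals, last minus first.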
# 12-hLO inh: qHTS Assay for Inhibitors of 12-hLO (12-human lipoxygenase); purified 12-hLO, xylenol orange hydroperoxide absorbance; Potency, µM (highest dose often 57.1 µM), without a hit: at the highest dose activity change, negative = inhibition, actives largely listed as inhibitors; 0.12% of 150,000 active; AID 1452, 2008; further: nearly all actives have a fitted effect of over 55% in size
#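 Hydroperoxide output read as Fe(III)-xylenol orange absorbance, 573-to-405 nm ratio, after 30 min reaction with 40 uM arachidonic acid. Enzyme: 150 nM purified human 12hLO, 15 min compound preincubation; 25 mM Hepes pH 7.0, room temperature.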
# p53ts 39C kill: qHTS Screen for Compounds that Selectively Target Cancer Cells with p53 Mutations: Cytotoxicity of p53ts Cells at the Nonpermissive Temperature; 1.5% of 130,000 active; H1299-p53A138V viability at 39C, ATP luminescence, 24 h; Potency, µM (highest dose often 46.1 µM), for inactives: at the highest dose activity change, negative = cell killing, actives largely listed as cytotoxic; further: nearly all actives have a fitted effect of over 55% in size
# An asterisk follows results filed as active; ? = inconclusive; / = not tested or not shown; [ ] = remark or other dose. Unless noted, the call rests on the fitted dose curve; in most records, active means well fitted curve in the direction sought with a large enough effect; inconclusive means small, poorly fitted or top-dose-only effect, or another doubt; inactive means no such curve, though single readings can be large; an effect the other way counts as inactive or inconclusive. Unless noted, on the % scale 0 is the no-effect control and ±100 the full control effect; potency means the concentration at half of the fitted maximal effect.
SMILES,p53ts 32C kill,HPGD inh,12-hLO inh,p53ts 39C kill
O=S(=O)(Nc1cccc(-c2ccc(N3CCCCC3)nn2)c1)c1cccc(F)c1,10µM*,/,/,?
Cc1ccccc1C(=O)/C=C1/c2ccccc2CC(C)(C)N1C,/,-22%,6%,/
Cc1cc(NC(=O)c2ccc(S(=O)(=O)N(C)C)cc2)no1,-16%,-4%,1%,-21%
COC(c1ccccc1)C(C)C(OC)C(C)C(OC)C(C)C(C)=O (stereo not drawn),4%[9.22 µM],/,/,3%[9.22 µM]
CCc1ccc2oc(-c3cc(N)ccc3Cl)nc2c1,?,?,-21%,10µM*
O=C(Cn1ncc2c(=O)oc3ccccc3c21)NCCN1CCN(c2ccccc2F)CC1,0%,-5%,2%,6%
COc1ccccc1CNC(=O)C1CCN(S(=O)(=O)c2ccc3c(c2)CCCN3C(C)=O)CC1,6%,/,/,-9%
CCCOc1ccc(C(=O)N(Cc2ccc(Cl)cc2)Cc2ccco2)cc1,26%,/,/,-13%
CN(C)/C=N/c1cnc(C(=O)c2ccc(Cl)cc2)n1C,-26%,16µM*,-3%,-29%
O=C1C=CC(=O)C2=C1C1c3ccccc3C2c2ccccc21,?,1.1µM*,?,?
Oc1ccc(Cl)cc1Cc1cc(Cl)cc(Cc2cc(Cl)ccc2O)c1O,29%[9.22 µM],-7%,-6%[11.4 µM],1%[9.22 µM]
O=C(CC(=O)c1cc(Cl)ccc1O)c1ccccc1,?,25µM*,-23%,?
Cc1nnc(Sc2c(N)n(C)c(=O)n(C)c2=O)s1,/,7%,-9%,/
Cc1ccc(NC(=O)c2ccccc2O)cc1,14µM*,-16%,6%,10µM*
N[C@@H](Cc1ccccc1)c1nnc2sc(SCc3ccccc3)nn12,4%,28µM*,-2%,1%
CCCN(CC1CC1)C(=O)CSc1ncnc2sc(C)c(C)c12,/,28µM*,5%,/
S=C(c1ccc(-c2cc(Cl)ccc2Cl)o1)N1CCOCC1,-10%,28µM*,?,-3%
Oc1ccc(/C=N/Nc2nccnc2Cl)c(O)c1,/,28µM*,-22%,/
CC[C@]1(O)C[C@H]2CN(CCc3c([nH]c4ccccc34)[C@](C(=O)OC)(c3cc4c(cc3OC)N(C=O)[C@H]3[C@@](O)(C(=O)OC)[C@H](OC(C)=O)[C@@]5(CC)C=CCN6CC[C@]43[C@H]65)C2)C1,?,/,-5%,32µM*
O=C(Nc1cnn(Cc2ccc(Cl)c(Cl)c2)c1)c1nc2ncccn2n1,-4%,20µM*,-8%,-14%
Cc1cc(=O)[nH]c2nnc(SCc3ccc(Cl)cc3Cl)n12,-7%,/,/,-16%
COc1ccc(/C=N/O)cc1COc1ccc(NC(C)=O)cc1,0%,25µM*,16%,-20%
O=S(=O)(NCc1ccc(F)cc1)c1ccc2[nH]c3c(c2c1)CCCC3,9%,/,/,/
CCOc1ccccc1C1C(C#N)=C(N)SC(N)=C1C#N,12%,-17%,-24%,2%
O=C(C(Cc1ccccc1)n1cccc1)N1CCN(c2ncccn2)CC1 (stereo not drawn),24%,-14%,-2%,-5%
SMILES,p53ts 32C kill,HPGD inh,12-hLO inh,p53ts 39C kill
CC(C)NC(=S)N/N=C/c1ccc(N2CCOCC2)cc1,/,?,-5%,/
CCn1ncc(/C=C2/SC(=S)NC2=O)c1C,/,16µM*,-6%,/
Cc1ccc(C(=O)c2sc(Nc3ccccc3)c(S(=O)(=O)c3ccccc3)c2N)c(C)c1,8%,/,/,13%
CCCNC(=O)c1csc2c1CCCCC2,/,?,-5%,/
Cc1cc(C)cc(NC(=O)CSc2oc(-c3ccccc3)nc2S(=O)(=O)c2ccccc2)c1,-17%,/,/,?
Cc1ccc(OCC(=O)Sc2ccc(C)cc2)cc1,/,?,-5%,/
COc1cccc(-n2c(COc3ccc(C)cc3)nnc2SCC(=O)O)c1,8%,25µM*,4%,4%
O=C(CCSc1ccccc1)Nc1ncccn1,5%,-12%,-1%,13%
CCOc1ncccc1C(=O)OCc1nnc(-c2ccccc2)o1,-2%,16µM*,-5%,4%
O=C(CSc1nc2c([nH]c3ccccc32)c(=O)n1-c1ccc(Cl)cc1)NC1CCCCC1,4%,/,/,10µM*
COc1ccccc1-c1nnc2sc(-c3cnccn3)nn12,2%,25µM*,-4%,-1%
CCOc1ccc(-n2cc(-c3ccccc3)c3c(NCc4ccc(F)cc4)ncnc32)cc1,8%,/,/,-1%
CCN=C1S/C(=C\c2ccc(O)c(OCC)c2)C(=O)N1CC,/,-16%,-6%,/
Cc1noc(NS(=O)(=O)c2ccc(NC(=O)CSc3nc4c(cc3C#N)CCCCC4)cc2)c1C,/,28µM*,-8%,/
Cn1c(=O)c(-c2cccs2)nc2cnc(N3CCNCC3)nc21,-1%,/,/,-11%
COc1ccc(S(=O)(=O)NC(C)(C)C)cc1-c1nnc2c3ccccc3c(C)nn12,6%,-29%,4%,19%
Cn1c(CSCc2ccc(Cl)c(Cl)c2)n[nH]c1=S,/,-26%,0%,/
O[C@@H](C1=C/C(=C\c2ccncc2)c2ccccc21)c1ccncc1,-8%[9.22 µM],-1%,-1%[11.4 µM],-18%[9.22 µM]
CCOc1ccccc1NC(=O)CN1C(=O)CC(c2ccc(OC)c(OC)c2)Sc2ccccc21 (stereo not drawn),3%,/,/,-21%
Oc1ccc(C2=Nn3c(nnc3-c3ccco3)SC2)cc1O,/,14µM*,?,/
Cc1ccc(-n2c(=O)c3c(c4cc(C)ccc4n3C)n(CC(=O)Nc3ccc(F)cc3)c2=O)cc1,4%,/,/,?
CCCCNC(=O)CSc1nnc(C)c2c(C)n(-c3ccccc3)nc12,7%,/,/,16µM*
CCOc1ccccc1NS(=O)(=O)c1ccc(OC)c(OC)c1,-17%,-1%,-4%,5%
CC(C)(C)C1=Nn2c(nnc2-c2ccco2)SC1,/,-25%,2%,/
c1ccc(-c2nnc3sc(CN4CCc5ccccc54)cn23)cc1,3%,11µM*,-11%,-6%
SMILES,p53ts 32C kill,HPGD inh,12-hLO inh,p53ts 39C kill
CCCC(C(=O)O)N1C(=O)/C(=C2\C(=O)N(C)c3ccccc32)SC1=S (stereo not drawn),/,25µM*,-28%,/
CCN(CC)S(=O)(=O)c1cccc(-c2n[nH]c(=S)n2/N=C/c2ccc(OC)cc2)c1,/,16µM*,-6%,/
O=C(O)CCN1C(=O)c2ccc(NC(=O)CSc3ccccc3)cc2C1=O,/,20µM*,-4%,15%
COc1ccc(CNCCC(c2ccc3c(c2)OCO3)c2ccccc2OC)cc1 (stereo not drawn),?,/,/,16µM*
c1ccc(C[n+]2csc3ccccc32)cc1,/,14µM*,-11%,/
CCc1cccc(C)c1NC(=O)c1cccc(N(C)C)c1,3%,14µM*,-29%,2%
